Measurements reported in PubChem BioAssay AID1159580 (chemical genetic matrix, 2015).
Several values for one entry are separate records, joined by “and”; a condition that tells them apart may be missing. Equal entries are not always repeated. About 2,000 (36%) of roughly 5,500 compounds were called active. Another 18% or so got no clear call; they are omitted. Rule as the data show it: active = normalized growth mostly below about 0.91 (no sharp cut-off); inconclusive = no clear call, values can overlap the other calls; inactive = mostly above about 0.92. This is one part of the list.

Assay: chemical genetic growth profiling, strain panel (AID 1159580);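 also: tested at 20 µM; growth read once vehicle control cultures reached saturation at 30 °C; 1 = growth at the plate median or of vehicle wells; lower values mean less growth of the strain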
Details: S. cerevisiae deletion strains, growth OD

Measured: normalized growth

O=c1[nH]c(=O)n(C2C[C@@H](O)[C@@H](CO)O2)cc1F (stereo partly drawn)
inactive: locus YAL013W, strain DEP1, hits give low values 1.04 | locus YAL021C, strain ccr4, hits give low values 1.01 | locus YAL026C, strain drs2, hits give low values 0.996 | locus YAL030W, strain snc1, hits give low values 0.992 | locus YBL061C, strain skt5, hits give low values 0.987 | locus YBR009C, strain hhf1, hits give low values 1 | locus YBR021W, strain FUR4, hits give low values 1 | locus YBR023C, strain chs3, hits give low values 1 | locus YBR171W, strain sec66, hits give low values 0.993 | locus YBR229C, strain ROT2, hits give low values 1 | locus YBR231C, strain swc5, hits give low values 1 | locus YBR279W, strain paf1, hits give low values 1.01 | locus YCL011C, strain gbp2, hits give low values 1.01 | locus YCL016C, strain dcc1, hits give low values 0.994 | locus YCL029C, strain bik1, hits give low values 1.01 | locus YCL061C, strain MRC1, hits give low values 0.996 | locus YCL069W, strain vba3, hits give low values 0.987 | locus YCR088W, strain abp1, hits give low values 0.986 | locus YDL005C, strain med2, hits give low values 0.992 | locus YDL035C, strain GPR1, hits give low values 0.99 | locus YDL040C, strain nat1, hits give low values 1.01 | locus YDL074C, strain BRE1, hits give low values 1.04 | locus YDL101C, strain DUN1, hits give low values 1.03 | locus YDL185W, strain tfp1, hits give low values 1.01 | locus YDL192W, strain arf1, hits give low values 1.02 | locus YDR001C, strain nth1, hits give low values 0.979 | locus YDR069C, strain doa4, hits give low values 0.998 | locus YDR101C, strain arx1, hits give low values 1.01 | locus YDR137W, strain rgp1, hits give low values 0.989 | locus YDR159W, strain sac3, hits give low values 0.992 | locus YDR162C, strain NBP2, hits give low values 0.993 | locus YDR195W, strain ref2 0.984 | locus YDR297W, strain sur2, hits give low values 0.998 | locus YDR318W, strain mcm21, hits give low values 1.01 | locus YDR334W, strain swr1, hits give low values 0.97 | locus YDR335W, strain msn5, hits give low values 1.01 | locus YDR388W, hits give low values 1.01 | locus YDR392W, strain spt3, hits give low values 0.994 | locus YDR502C, strain sam2, hits give low values 1.01 | locus YEL003W, strain gim4, hits give low values 0.989 | locus YEL037C, strain rad23, hits give low values 0.993 | locus YEL061C, strain CIN8 (second series), hits give low values 0.981 | locus YEL061C, strain CIN8, hits give low values 1.01 | locus YER015W, strain faa2, hits give low values 0.998 | locus YER016W, strain bim1, hits give low values 1.01 | locus YER110C, hits give low values 1.02 | locus YER111C, strain swi4, hits give low values 0.996 | locus YER155C, strain BEM2 (second series), hits give low values 1.01 | locus YER155C, strain BEM2, hits give low values 1.01 | locus YER167W, strain BCK2, hits give low values 1 | locus YFR010W, strain ubp6, hits give low values 1.01 | locus YGL078C, strain dbp3, hits give low values 1 | locus YGL086W, strain mad1, hits give low values 1.01 | locus YGL167C, strain pmr1, hits give low values 0.996 | locus YGL173C, strain kem1, hits give low values 1.01 | locus YGL227W, strain vid30, hits give low values 0.979 | locus YGL240W, strain doc1, hits give low values 0.972 | locus YGL248W, strain PDE1, hits give low values 1.03 | locus YGL253W, strain hxk2, hits give low values 1 | locus YGR078C, strain PAC10, hits give low values 1.03 | locus YGR135W, strain pre9, hits give low values 1.01 | locus YGR252W, strain gcn5, hits give low values 1.01 | locus YHR013C, strain ard1, hits give low values 1.01 | locus YHR027C, strain rpn1, hits give low values 0.98 | locus YHR030C, strain SLT2, hits give low values 1 and 0.982 | locus YHR079C, strain IRE1 (second series), hits give low values 1.02 | locus YHR079C, strain IRE1, hits give low values 0.965 | locus YHR094C, strain hxt1, hits give low values 1.02 | locus YHR129C, strain ARP1, hits give low values 1.01 | locus YHR142W, strain chs7, hits give low values 0.985 | locus YHR200W, strain rpn10, hits give low values 1.01 | locus YIL066C, strain RNR3, hits give low values 0.988 | locus YIL073C, strain SPO22, hits give low values 1.04 | locus YIL125W, strain kgd1, hits give low values 1.02 | locus YIR030C, strain dcg1, hits give low values 1.01 | locus YJL092W, strain hpr5, hits give low values 0.971 | locus YJL095W, strain BCK1 (second series), hits give low values 1.01 | locus YJL095W, strain BCK1, hits give low values 1.06 and 0.975 | locus YJL115W, strain asf1, hits give low values 0.982 | locus YJL129C, strain trk1, hits give low values 0.963 | locus YJL134W, strain LCB3, hits give low values 1.01 | locus YJL154C, strain vps35, hits give low values 0.993 | locus YJL164C, strain tpk1, hits give low values 1 | locus YJL166W, strain qcr8, hits give low values 1.01 | locus YJL168C, strain set2, hits give low values 1.01 | locus YJL187C, strain SWE1 (second series), hits give low values 1.05 | locus YJL187C, strain SWE1, hits give low values 0.994 | locus YJR043C, strain POL32, hits give low values 0.975
